Compound activity: PubChem BioAssay, National Center for Advancing Translational Sciences (NCATS)
a7 integrin act: activators of alpha7 integrin expression for muscular dystrophy; alpha7betagal myoblasts, beta-gal FDG fluorescence, 48 h; Potency, µM (top dose mostly 38.3 µM), for inactives: at the highest dose activation, hits mostly activators; 0.064% of 350,000 active;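 note: potency is the fitted concentration of half-maximal effect; 100% = response of the positive control SU9516; nearly all actives have a fitted effect of over 60% in size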
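alpha7betagal+/- myoblasts (passage 13, 250/well) treated 48 h at 37C with compounds at 1:260 dilution of DMSO stock. Lysed, then beta-galactosidase activity read as FDG fluorescence (ex 480/em 540) after 30 min, with pre-read for autofluorescence.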
RXFP1 ag: RXFP1 (human) receptor agonism; HEK293T-RXFP1 cAMP TR-FRET, 30 min; response scale: percent of porcine relaxin response, buffer zero; Potency, µM (series often up to 57.5 µM), for the others: top-dose activation, usual class: activators; 0.3% of 370,000 active; note: potency is the fitted concentration of half-maximal effect; % is set by controls: 0 for no effect and ±100 for the full control effect; nearly all actives have a fitted effect of over 60% in size
Target sequence (Q9HBX9 whole entry, looked up): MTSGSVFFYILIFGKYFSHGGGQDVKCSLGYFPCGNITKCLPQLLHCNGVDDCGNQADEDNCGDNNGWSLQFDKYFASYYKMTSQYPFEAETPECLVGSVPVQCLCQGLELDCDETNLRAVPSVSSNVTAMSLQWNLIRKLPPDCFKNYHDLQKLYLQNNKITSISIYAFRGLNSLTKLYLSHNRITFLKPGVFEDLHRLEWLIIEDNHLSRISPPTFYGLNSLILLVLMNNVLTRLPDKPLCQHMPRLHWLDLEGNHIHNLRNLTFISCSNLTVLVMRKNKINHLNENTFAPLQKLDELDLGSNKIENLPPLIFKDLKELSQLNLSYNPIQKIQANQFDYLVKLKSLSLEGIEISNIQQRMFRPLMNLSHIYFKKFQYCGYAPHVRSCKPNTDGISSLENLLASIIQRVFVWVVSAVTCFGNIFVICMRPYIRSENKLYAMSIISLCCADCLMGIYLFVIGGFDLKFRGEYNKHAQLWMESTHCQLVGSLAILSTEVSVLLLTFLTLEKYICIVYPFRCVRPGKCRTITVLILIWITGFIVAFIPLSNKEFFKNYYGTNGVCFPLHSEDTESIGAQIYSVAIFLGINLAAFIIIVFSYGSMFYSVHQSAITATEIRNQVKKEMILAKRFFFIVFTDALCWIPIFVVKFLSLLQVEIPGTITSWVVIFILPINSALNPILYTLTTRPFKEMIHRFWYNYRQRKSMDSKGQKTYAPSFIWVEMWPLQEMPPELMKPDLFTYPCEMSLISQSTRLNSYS
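Agonist response is measured as cAMP accumulation in an RXFP1-transfected HEK293T line under PDE4 inhibition. Values are scaled between buffer-only and 29 nM porcine relaxin, and EC50s come from standard Hill equation fits.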
ASM inhibitor: blocks human secretory acid sphingomyelinase | AID 504937 | 0.006% of 340,000 active | placental ASM, HMU-PC fluorogenic substrate, 60 min | Potency, µM (titrated, usually from 57.5 µM), without a hit: at the highest dose activity change, negative = inhibition, actives largely listed as inhibitors; note: potency is the fitted concentration of half-maximal effect
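Human placenta-derived ASM preincubated with compound 10 min at room temperature, then reacted with 9 uM (final) fluorogenic HMU-PC substrate for 60 min at 37 C. Stop solution raises pH to 10; fluorescence read at Ex 386/Em 447 nm.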
gsp antag: gsp mutant antagonism; gsp-mutant cells, cAMP HTRF, 30 min; 0.4% of 340,000 active; Potency, µM (highest dose often 76.9 µM), without a hit: at the highest dose activity change, negative = inhibition, usual class: inhibitors; calls by dose curve; cell line not stated here;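 note: intracellular cAMP measured with PDE inhibitor Ro 20-1724 present during compound exposure; potency is the fitted concentration of half-maximal effect; % is set by controls: 0 for no effect and ±100 for the full control effect; nearly all actives have a fitted effect of over 65% in size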
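HTRF cAMP read-out (cAMP-d2 plus anti-cAMP antibody-K in lysis buffer, 30 min RT). Before lysis, cells are exposed to compounds with […] for 30 min at 37C in DPBS containing Ca/Mg, BSA and Tween 20.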
RXFP1 antagonist: blocks the human relaxin receptor RXFP1 | Q9HBX9 | HEK293-RXFP1, relaxin-stimulated cAMP HTRF, 30 min; stronger effect = lower value | activity change, negative = inhibition, % at 57.5 µM | 0.59% of 350,000 active | AID 1259400;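 active = activity change of -60% or lower, but not beyond a set lower limit; inconclusive = change between -60% and -40%, or beyond the set limit; inactive = change above -40%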; note: % is set by controls: 0 for no effect and ±100 for the full control effect
gsp ag: activates gsp, the McCune-Albright syndrome mutation. gsp mutant cells, cAMP HTRF, 30 min. Potency, µM (top dose mostly 76.9 µM), for the others: at the highest dose activation (cAMP increase), most hits filed as activators. 0.13% of 340,000 active; active = well fitted activation curve with a large enough effect; inconclusive = small, poorly fitted or top-dose-only effect, or another doubt; inactive = no such curve, though single readings can be large or run the other way; cell line not stated here;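 note: phosphodiesterase inhibitor Ro 20-1724 added with compounds to block cAMP breakdown; potency is the fitted concentration of half-maximal effect; nearly all actives have a fitted effect of over 60% in size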
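Cells stably selected in G418 were plated at 2000/well, grown 16-24 hr, then given compounds in DMSO with the PDE inhibitor […] (300 uM solution added) for 30 min at 37C; cAMP was read by HTRF.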
* marks the source's active call; other numbers are inactive results; i = inactive; ? = inconclusive; / = no result shown; ! = not confirmed by another sample; [ ] = remark or other dose. An excerpt weighted towards active compounds, which were near 1.1% of everything screened. Unless noted, calls come from the whole dose curve; as a rule, active = well fitted curve in the direction sought with a large enough effect; inconclusive = small, poorly fitted or top-dose-only effect, or another doubt; inactive = no such curve, though single readings can be large; an effect the other way counts as inactive or inconclusive.

SMILES	a7 integrin act	RXFP1 ag	ASM inhibitor	gsp antag	RXFP1 antagonist	gsp ag
COc1ccc2c(C)cc(SCC(=O)NC3CCCC3)nc2c1	-25%	/	1%	14%	13	11µM*
CCOC(=O)c1ccc(NC(=O)C2CCCN(c3cnccn3)C2)cc1 (centres undefined)	-16%	-2%	30%	-4%	-61*!	-2%
COc1cc(OC)c(C2C(C#N)=C(N)OC3=C2C(=O)CC(C)(C)C3)cc1OC (centres undefined)	23%	-1%	0%	-1%	-1	-7%
COc1ccc(NC(=O)CCS(=O)(=O)c2nc(-c3cccs3)cc(C(F)(F)F)n2)cc1	/	3%	/	/	?	/
CC(NC(=O)CN(C)Cc1cccc(Cl)c1)c1ccccc1 (centres undefined)	17%	6%	-2%[11.5 µM]	11µM*	7	2%[15.4 µM]
CC(C)OC(=O)c1ccc(NCc2cc(O)ccc2O)cc1	-50%	/	-7%	2%	-63*	-29%
CCN1C(=O)c2ccccc2C1Nc1cccc(OCCN2CCCCC2)c1 (centres undefined)	/	/	/	/	-7	/
O=C(Nc1ccc(Cl)c(Cl)c1)c1cccc(S(=O)(=O)NCc2cccnc2)c1	13%	-1%	-23%	28µM*	-40	7%[15.4 µM]
Cc1ccc(Nc2nc(Cl)nc(NC(C)(C)C)n2)cc1	0%	0%	-4%	-16%	-71*	-27%
COc1cccc(S(=O)(=O)NCc2ccc(C(=O)Nc3ccc(Cl)c(Cl)c3)cc2)c1	-3%	-1%	-12%	-27%	-2	11%
O=c1oc2cc(O)c(Cl)cc2c2ccccc12	25%	11µM*	-3%	-2%	43	2.2µM*
O=C(CCl)Nc1nc(-c2ccco2)c(-c2ccco2)s1	0%	0%	-3%	?	?	-23%
CCCCn1c(SCC(=O)Nc2ccccc2C(F)(F)F)nc2ccsc2c1=O	-12%	4%	-3%	8%	5	11%
COC(=O)c1sc(NC(=S)NNC(=O)c2c(Br)c(C)nn2C)c(C(=O)OC)c1C	17%	25µM*	6%	-3%	31	?
CCCCc1cc(=O)oc2cc(C)c3c(C(C)(C)C)coc3c12	/	1%	/	/	3	/
COc1ccc(-n2ncc3c(NC(C)(C)CO)ncnc32)cc1	/	2%	/	/	2	/
O=S(=O)(c1ccccc1)N1CCN(c2nnc(-c3ccccc3)c3ccccc23)CC1	3%	2%	-1%	?	-22	8%[15.4 µM]
Cc1ccc(C)c(N2CCN(C(=O)C3CCCN(c4ncnc5c4nc4n5CCCCC4)C3)CC2)c1 (centres undefined)	14%	3%	-11%	?	-83*	12%
O=C1Nc2ccc(Br)cc2/C1=C/C(=O)c1ccccc1	-52%	/	-8%	-4%	-82*	10%
CCOC(=O)C(=O)N(Nc1ccc(C)cc1)c1ccc(C)cc1	2%	4%	-7%	-9%	-68*	?
CCn1c(SCC(=O)NC(=O)NCc2ccco2)nc2sc(C)c(C)c2c1=O	-29%	-3%	0%	-5%	-69*	?
COc1ccc(Cl)cc1NC(=O)c1c(NCc2ccc(C)o2)sc2c1CCCC2	/	1%	/	/	-61*	/
Cc1ccc(CSc2nc3cccnc3n2Cc2ccc(C(=O)NC3CCCCC3)cc2)cc1	/	20µM*	/	/	-4	/
Cc1cc(C)n2c(SCC(=O)NC3CCCCC3)nnc2n1	17%	?	4%	4%	1	14µM*
CCOC(=O)COc1ccc(/C=C/[N+](=O)[O-])c(OCC(=O)OCC)c1	11%[7.66 µM]	3%	1%	17%	-69*	10%
SMILES	a7 integrin act	RXFP1 ag	ASM inhibitor	gsp antag	RXFP1 antagonist	gsp ag
O=C(CN1CCCc2ccccc21)N/N=C/c1c(O)ccc2ccccc12	-8%	0%	98%	?	-61*	-10%
O=C(NC1CCN(Cc2ccccc2)CC1)c1cc(S(=O)(=O)N2CCOCC2)ccc1Cl	-5%	/	3%	50µM*	-2	21%
C(=N\Nc1nc(Nc2ccccc2)nc(N2CCOCC2)n1)/c1c[nH]c2ccccc12	-50%	-2%	-28%	-24%	-11	1%
CCC(C)NCCOCCOc1ccc(Cl)c(C)c1C (centres undefined)	-50%	0%	0%	9%	-68*	1%
CC(C)(C)OC(=O)N1CCC(c2c(C(=O)NCCN3CCC(Cc4ccccc4)CC3)cnn2-c2ccc(F)cc2)CC1	/	0%	/	/	?	/
COc1ccccc1/C=C1\SC(=S)N(CC(=O)NC2CCS(=O)(=O)C2)C1=O (centres undefined)	-8%	-2%	-6%	-40%	3	18%
Cc1ccccc1CN1C(=O)/C(=C\c2ccc(C(=O)NCCN3CCOCC3)cc2)Sc2ccccc21	-24%	2%	?	-22%	5	1%
Cc1cc(OCCOCC[N+](C)(C)Cc2ccccc2)ccc1C(C)(C)CC(C)(C)C	/	/	/	/	-29	/
COc1cccc(-c2noc(C3CCCN(C(=O)c4ccc(F)cc4F)C3)n2)c1 (centres undefined)	0%	1%	-6%	-14%	3	?
COc1ccccc1NC(=O)Cn1c(=O)n(CCc2ccccc2)c(=O)c2c3c(sc21)CN(C(C)=O)CC3	/	1%	/	/	/	/
COC(=O)c1ccccc1NC(=O)Cn1cnc2c1c(=O)n(C)c(=O)n2C	-5%	/	0%	13%	-4	34%[15.4 µM]
Cn1c(SCC(=O)Nc2nccs2)nnc1-c1ccc(S(=O)(=O)N2CCCC2)cc1	-24%[7.66 µM]	1%	0%	-25%	-14	16%
CC(=O)N1CCc2c(sc(NC(=O)C3CCN(S(=O)(=O)c4cccs4)CC3)c2C(N)=O)C1	14%	1%	29%	-17%	-60*	-5%[15.4 µM]
Cc1cccn2c(=O)c(C(=O)NC(C)c3ccccc3)c(O)nc12 (centres undefined)	/	5%	/	/	-7	/
CCC(C(=O)NCCc1ccc(C)cc1)n1nc(C)c2c(C)n(-c3ccccc3)nc2c1=O (centres undefined)	16%	-2%	3%	50µM*	-7	?
CCCCCCCCCCCCCCC(O)C[N+](C)(CCO)CCO (centres undefined)	-7%	/	?	4%	-61*	4%
CC1(C)CC(NC(=O)c2sc3cc(Cl)ccc3c2Cl)CC(C)(C)N1	-68%	0%	-1%	/	-60*	16%[15.4 µM]
Cc1sc2ncnc(N3CCC(C(=O)Nc4ccc(OC(F)F)c(Cl)c4)CC3)c2c1C	0%	/	-24%	28µM*	-7	-35%
COc1ccc(CNC(=O)Cn2nc(N3CCN(c4ccccc4)CC3)ccc2=O)c(OC)c1	/	-1%	/	/	0	/
COc1ccccc1C1CCCN1Cc1nc(-c2ccc(C)s2)oc1C (centres undefined)	4%	0%	6%	-5%	-65*	4%[15.4 µM]
